According to the supplement of paper PMC10849652:
The full data set covers some 7,900 targets. This sample favours those with a hit. About 0.6% of all pairs of compound and target were hits. Values without a mark were called inactive.

How the values were obtained:
Experiment in all cases: log2 fold change, soluble protein after heating vs DMSO (PISA); higher = thermal stabilisation; K562 cells, 10 uM, 30 min; active = over 0.2 and 3.5 SD of the protein, either way, in both replicates (recomputed)
[1] = compound: C1=CC=C(C=C1)[C@H](COC2=CC3=C(C=C2)NC(=O)N3)NC(=O)C4=CC=CN(C4=O)CC5=CC(=C(C=C5)F)F
Method in brief: (§1)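 K562 cells (2×10^6 cells/mL) were treated with 10 μM compound for 30 min, and aliquots were heated for 3 min over 48°C-58°C. Pooled aliquots were extracted in PBS with 0.5% NP-40 at 4°C, and the supernatant after 21,000xg for 90 min was measured by TMTpro 16plex LC-MS/MS with channel sums equalised. Reported thermal stability, relative to control samples and from duplicates, is a log2 fold change.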

[2] = compound: CC1=C(SC2=C1C(=N[C@H](C3=NN=C(N32)C)CC(=O)N)C4=CC=C(C=C4)Cl)C
Method in brief: as §1

[3] = compound: CC1=C2C(=CC=C1)N=C(N(C2=O)C3=CC=CC=C3C)CN4C=NC5=C(N=CN=C54)N
Method in brief: as §1

[4] = compound: Cc1sc2c(c1C)C(c1ccc(Cl)cc1)=N[C@@H](CC(=O)OC(C)(C)C)c1nnc(C)n1-2
Method in brief: as §1

[5] = compound: c1ccc([C@@H]2C[C@H]2NC2CCNCC2)cc1
Method in brief: as §1

UniProt P51570, sequence (P51570 whole entry, looked up): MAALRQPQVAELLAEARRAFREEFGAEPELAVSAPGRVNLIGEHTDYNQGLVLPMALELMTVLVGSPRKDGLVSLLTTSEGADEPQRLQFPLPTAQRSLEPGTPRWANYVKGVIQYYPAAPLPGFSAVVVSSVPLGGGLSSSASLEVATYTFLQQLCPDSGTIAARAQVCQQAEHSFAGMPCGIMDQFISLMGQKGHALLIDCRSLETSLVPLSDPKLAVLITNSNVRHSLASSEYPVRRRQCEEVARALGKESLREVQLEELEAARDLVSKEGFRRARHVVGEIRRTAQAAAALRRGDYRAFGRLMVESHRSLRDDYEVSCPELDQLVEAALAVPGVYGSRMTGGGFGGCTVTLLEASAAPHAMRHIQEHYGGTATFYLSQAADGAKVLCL
UniProt P02008, sequence (P02008 whole entry, looked up): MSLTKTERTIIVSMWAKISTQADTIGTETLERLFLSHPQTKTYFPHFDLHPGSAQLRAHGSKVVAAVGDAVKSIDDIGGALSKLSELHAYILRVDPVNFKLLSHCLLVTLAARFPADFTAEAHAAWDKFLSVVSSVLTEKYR
UniProt Q03014, sequence (Q03014 whole entry, looked up): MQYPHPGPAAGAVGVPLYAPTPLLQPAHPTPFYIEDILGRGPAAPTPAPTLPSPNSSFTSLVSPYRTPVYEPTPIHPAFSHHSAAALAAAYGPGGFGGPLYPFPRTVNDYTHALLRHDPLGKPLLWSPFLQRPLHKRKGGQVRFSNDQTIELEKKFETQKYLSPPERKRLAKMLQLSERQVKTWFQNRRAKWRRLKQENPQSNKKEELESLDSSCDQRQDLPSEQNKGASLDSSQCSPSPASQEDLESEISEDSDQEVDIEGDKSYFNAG
UniProt P49841, sequence (P49841 whole entry, looked up): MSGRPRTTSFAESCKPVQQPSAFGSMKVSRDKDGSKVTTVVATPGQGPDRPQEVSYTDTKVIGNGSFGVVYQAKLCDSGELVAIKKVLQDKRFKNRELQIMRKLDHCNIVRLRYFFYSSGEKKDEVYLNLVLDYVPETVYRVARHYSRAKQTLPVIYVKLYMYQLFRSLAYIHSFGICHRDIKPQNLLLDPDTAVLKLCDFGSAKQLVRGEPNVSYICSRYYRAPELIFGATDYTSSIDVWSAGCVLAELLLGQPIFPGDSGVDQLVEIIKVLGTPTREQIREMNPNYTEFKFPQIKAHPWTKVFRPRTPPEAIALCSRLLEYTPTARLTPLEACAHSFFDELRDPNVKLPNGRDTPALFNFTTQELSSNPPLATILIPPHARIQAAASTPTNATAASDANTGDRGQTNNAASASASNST
UniProt Q12894, sequence (Q12894 whole entry, looked up): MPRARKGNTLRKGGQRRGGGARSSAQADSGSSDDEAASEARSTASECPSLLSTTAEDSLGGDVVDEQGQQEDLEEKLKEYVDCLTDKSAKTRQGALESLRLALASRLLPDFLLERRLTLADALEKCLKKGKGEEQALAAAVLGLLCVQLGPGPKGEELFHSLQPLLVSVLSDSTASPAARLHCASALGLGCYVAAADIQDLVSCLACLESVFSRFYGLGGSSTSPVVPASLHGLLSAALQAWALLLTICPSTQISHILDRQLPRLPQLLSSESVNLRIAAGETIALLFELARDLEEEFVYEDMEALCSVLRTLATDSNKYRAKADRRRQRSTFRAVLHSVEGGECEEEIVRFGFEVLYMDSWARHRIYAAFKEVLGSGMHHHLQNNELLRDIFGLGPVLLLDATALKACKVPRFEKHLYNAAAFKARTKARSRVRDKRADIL
UniProt Q96I24, sequence (Q96I24 whole entry, looked up): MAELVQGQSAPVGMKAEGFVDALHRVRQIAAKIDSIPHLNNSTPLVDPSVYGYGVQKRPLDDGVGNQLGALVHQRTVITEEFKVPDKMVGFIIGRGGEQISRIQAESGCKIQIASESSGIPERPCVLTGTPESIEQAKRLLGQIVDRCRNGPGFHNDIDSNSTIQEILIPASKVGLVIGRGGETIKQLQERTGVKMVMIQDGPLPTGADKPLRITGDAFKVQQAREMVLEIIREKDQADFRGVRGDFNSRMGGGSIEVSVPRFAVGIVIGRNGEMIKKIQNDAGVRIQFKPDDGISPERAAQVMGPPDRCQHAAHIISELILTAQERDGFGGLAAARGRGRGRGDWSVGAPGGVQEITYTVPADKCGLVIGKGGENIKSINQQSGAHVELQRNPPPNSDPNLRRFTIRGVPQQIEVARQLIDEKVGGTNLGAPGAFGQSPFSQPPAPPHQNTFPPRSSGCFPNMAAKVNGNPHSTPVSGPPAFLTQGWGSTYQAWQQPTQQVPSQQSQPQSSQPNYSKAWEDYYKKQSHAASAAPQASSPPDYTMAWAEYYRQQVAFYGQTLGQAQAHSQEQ
UniProt Q86UX7, sequence (Q86UX7 whole entry, looked up): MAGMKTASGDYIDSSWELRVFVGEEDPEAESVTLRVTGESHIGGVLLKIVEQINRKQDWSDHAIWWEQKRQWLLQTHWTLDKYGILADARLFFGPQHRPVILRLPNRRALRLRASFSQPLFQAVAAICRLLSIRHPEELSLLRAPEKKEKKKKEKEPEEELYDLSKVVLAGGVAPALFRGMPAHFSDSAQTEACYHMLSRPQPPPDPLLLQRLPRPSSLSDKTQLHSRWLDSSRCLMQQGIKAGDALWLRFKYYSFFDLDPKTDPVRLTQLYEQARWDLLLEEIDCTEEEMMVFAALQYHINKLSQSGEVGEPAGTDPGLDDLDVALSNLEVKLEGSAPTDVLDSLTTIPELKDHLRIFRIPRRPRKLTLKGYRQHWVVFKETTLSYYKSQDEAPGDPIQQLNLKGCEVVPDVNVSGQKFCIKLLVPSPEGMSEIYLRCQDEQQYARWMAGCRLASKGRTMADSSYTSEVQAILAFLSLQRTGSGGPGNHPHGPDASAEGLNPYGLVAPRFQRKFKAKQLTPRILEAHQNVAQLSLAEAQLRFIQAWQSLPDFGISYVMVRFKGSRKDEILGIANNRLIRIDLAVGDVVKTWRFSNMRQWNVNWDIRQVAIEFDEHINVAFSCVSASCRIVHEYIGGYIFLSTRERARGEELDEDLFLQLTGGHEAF
UniProt O75146, sequence (O75146 whole entry, looked up): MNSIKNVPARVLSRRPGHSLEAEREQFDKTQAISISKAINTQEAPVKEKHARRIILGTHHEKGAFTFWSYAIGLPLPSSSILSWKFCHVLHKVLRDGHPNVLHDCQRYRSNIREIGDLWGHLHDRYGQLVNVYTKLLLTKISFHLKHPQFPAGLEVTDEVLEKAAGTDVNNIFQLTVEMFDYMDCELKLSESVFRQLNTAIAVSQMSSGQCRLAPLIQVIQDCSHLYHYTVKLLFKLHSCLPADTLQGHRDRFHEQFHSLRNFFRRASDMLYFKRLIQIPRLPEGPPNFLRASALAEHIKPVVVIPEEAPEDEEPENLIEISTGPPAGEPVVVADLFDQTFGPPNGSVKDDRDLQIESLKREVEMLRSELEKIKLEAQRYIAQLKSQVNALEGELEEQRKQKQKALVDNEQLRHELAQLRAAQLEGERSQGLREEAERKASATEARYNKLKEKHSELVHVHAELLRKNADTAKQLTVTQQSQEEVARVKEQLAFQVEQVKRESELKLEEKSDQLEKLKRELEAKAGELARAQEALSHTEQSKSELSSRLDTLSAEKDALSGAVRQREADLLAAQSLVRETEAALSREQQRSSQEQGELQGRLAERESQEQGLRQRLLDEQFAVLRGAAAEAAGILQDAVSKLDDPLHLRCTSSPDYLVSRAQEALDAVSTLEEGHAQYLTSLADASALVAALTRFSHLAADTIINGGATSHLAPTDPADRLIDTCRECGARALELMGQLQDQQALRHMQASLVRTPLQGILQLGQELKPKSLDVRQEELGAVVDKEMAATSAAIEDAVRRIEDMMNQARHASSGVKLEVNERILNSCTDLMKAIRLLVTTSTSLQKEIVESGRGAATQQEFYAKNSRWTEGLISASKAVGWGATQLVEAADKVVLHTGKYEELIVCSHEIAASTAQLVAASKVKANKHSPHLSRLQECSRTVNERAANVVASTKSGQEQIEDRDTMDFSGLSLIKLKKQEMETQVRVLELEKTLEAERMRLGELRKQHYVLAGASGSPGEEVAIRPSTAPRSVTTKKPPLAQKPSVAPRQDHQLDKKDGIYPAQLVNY
UniProt P37268, sequence (P37268 whole entry, looked up): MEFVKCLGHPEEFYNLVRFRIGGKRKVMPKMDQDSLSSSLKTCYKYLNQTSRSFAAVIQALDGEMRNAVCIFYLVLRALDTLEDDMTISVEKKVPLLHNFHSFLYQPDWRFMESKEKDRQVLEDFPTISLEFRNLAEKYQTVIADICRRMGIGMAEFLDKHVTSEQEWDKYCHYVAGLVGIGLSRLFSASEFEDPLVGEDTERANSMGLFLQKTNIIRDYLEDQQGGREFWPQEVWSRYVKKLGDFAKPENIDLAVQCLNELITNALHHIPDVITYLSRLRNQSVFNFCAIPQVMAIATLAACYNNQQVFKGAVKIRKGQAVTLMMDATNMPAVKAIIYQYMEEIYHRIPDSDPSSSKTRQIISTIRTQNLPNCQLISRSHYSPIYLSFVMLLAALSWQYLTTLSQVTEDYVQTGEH
UniProt Q9Y692, sequence (Q9Y692 whole entry, looked up): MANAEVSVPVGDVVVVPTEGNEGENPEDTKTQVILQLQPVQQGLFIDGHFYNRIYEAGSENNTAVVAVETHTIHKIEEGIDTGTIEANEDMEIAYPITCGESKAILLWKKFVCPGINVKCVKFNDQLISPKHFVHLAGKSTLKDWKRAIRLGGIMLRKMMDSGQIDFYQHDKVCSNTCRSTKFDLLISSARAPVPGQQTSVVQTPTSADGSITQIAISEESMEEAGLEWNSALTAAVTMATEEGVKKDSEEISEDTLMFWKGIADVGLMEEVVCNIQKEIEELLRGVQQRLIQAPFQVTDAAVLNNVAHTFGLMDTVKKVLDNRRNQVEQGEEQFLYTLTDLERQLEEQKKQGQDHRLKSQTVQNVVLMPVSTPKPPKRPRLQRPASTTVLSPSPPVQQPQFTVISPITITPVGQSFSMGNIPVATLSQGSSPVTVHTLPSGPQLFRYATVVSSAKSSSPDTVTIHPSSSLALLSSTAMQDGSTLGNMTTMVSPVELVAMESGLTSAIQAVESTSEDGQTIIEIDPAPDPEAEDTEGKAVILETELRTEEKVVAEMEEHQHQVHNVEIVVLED

Row | Target | log2 fold change [1] | log2 fold change [2] | log2 fold change [3] | log2 fold change [4] | log2 fold change [5]
1 | HIP1R (UniProt O75146) | -0.038 | 0.061 | 0.1 | -0.031 | -0.02
2 | GSK3B isoform 2 (UniProt P49841) | 0 | 0.083 | 0.026 | -0.016 | -0.008
3 | GBA2 (UniProt Q9HCG7) | 0.099 | 0.012 | 0.017 | 0.034 | 0.023
4 | GALK1 isoform 2 (UniProt P51570) | -0.02 | 0.016 | -0.065 | -0.024 | -0.007
5 | HBZ (UniProt P02008) | 0.047 | 0.191 | 0.091 | -0.132 | -0.009
6 | GTF3C4 (UniProt Q9UKN8) | 0.027 | 0.065 | 0.143 | 0.02 | 0.025
7 | HHEX (UniProt Q03014) | 0.054 | 0.187 | 0.469 | 0.026 | 0.516
8 | FDFT1 (UniProt P37268) | -0.064 | 0.319 (active) | 0.089 | 0.109 | -0.021
9 | FUBP3 (UniProt Q96I24) | 0.009 | 0.002 | 0.017 | 0.065 | 0.006
10 | HMGN2 (UniProt P05204) | -0.099 | -0.056 | -0.033 | 0.021 | 0.07
11 | IFRD2 isoform 2 (UniProt Q12894) | -0.013 | -0.091 | -0.055 | 0.063 | 0.061
12 | FASTKD1 (UniProt Q53R41) | -0.038 | 0.151 | 0.013 | 0.204 | 0.07
13 | GMEB1 (UniProt Q9Y692) | 0.02 | 0.084 | -0.007 | 0.024 | 0.022
14 | FERMT3 (UniProt Q86UX7) | -0.026 | 0.066 | 0.053 | -0.018 | -0.019
